Several values for one entry are separate records, joined by “and”; a condition that tells them apart may be missing. Equal entries are not always repeated. The campaign covered roughly 5,500 compounds. About 2,000 (36%) were called active. About 18% were inconclusive and are not listed. No stated cut-off is given here; in the data, active means normalized growth mostly below about 0.91 (no sharp cut-off); inconclusive means no clear call, values can overlap the other calls; inactive means mostly above about 0.92. This is one part of the list.
Experiment: chemical genetic growth profiling, strain panel (AID 1159580);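 further: tested at 20 µM; growth read once vehicle control cultures reached saturation at 30 °C; 1 = growth at the plate median or of vehicle wells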
Conditions: S. cerevisiae deletion strains, growth OD

Measured: normalized growth

O=C(Oc1cc(O)cc2c1C[C@@H](OC(=O)c1cc(O)c(O)c(O)c1)[C@@H](c1cc(O)c(O)c(O)c1)O2)c1cc(O)c(O)c(O)c1
active: locus YBR229C, strain ROT2, stronger effect = lower value 0.482 | locus YCL029C, strain bik1, stronger effect = lower value 0.668 | locus YDL035C, strain GPR1, stronger effect = lower value 0.133 | locus YDL074C, strain BRE1, stronger effect = lower value 0.334 | locus YDL101C, strain DUN1, stronger effect = lower value 0.147 | locus YDL185W, strain tfp1, stronger effect = lower value 0.872 | locus YDL192W, strain arf1, stronger effect = lower value 0.638 | locus YDR101C, strain arx1, stronger effect = lower value 0.806 | locus YDR162C, strain NBP2, stronger effect = lower value 0.0879 | locus YDR318W, strain mcm21, stronger effect = lower value 0.736 | locus YDR388W, stronger effect = lower value 0.759 | locus YDR502C, strain sam2, stronger effect = lower value 0.52 | locus YEL061C, strain CIN8, stronger effect = lower value 0.438 | locus YER155C, strain BEM2, stronger effect = lower value 0.775 | locus YER167W, strain BCK2, stronger effect = lower value 0.492 | locus YGL086W, strain mad1, stronger effect = lower value 0.431 | locus YGL248W, strain PDE1, stronger effect = lower value 0.24 | locus YGR078C, strain PAC10, stronger effect = lower value 0.621 | locus YGR135W, strain pre9, stronger effect = lower value 0.62 | locus YGR252W, strain gcn5, stronger effect = lower value 0.658 | locus YHR079C, strain IRE1 (second series), stronger effect = lower value 0.79 | locus YHR129C, strain ARP1, stronger effect = lower value 0.337 | locus YHR200W, strain rpn10, stronger effect = lower value 0.661 | locus YIL066C, strain RNR3, stronger effect = lower value 0.096 | locus YIL073C, strain SPO22, stronger effect = lower value 0.241 | locus YIR030C, strain dcg1, stronger effect = lower value 0.889 | locus YJL134W, strain LCB3, stronger effect = lower value 0.551 | locus YJL187C, strain SWE1 (second series), stronger effect = lower value 0.104
inactive: locus YAL021C, strain ccr4, stronger effect = lower value 1.01 | locus YAL026C, strain drs2, stronger effect = lower value 0.988 | locus YAL030W, strain snc1, stronger effect = lower value 1.01 | locus YBL061C, strain skt5, stronger effect = lower value 1.01 | locus YBR009C, strain hhf1, stronger effect = lower value 1.01 | locus YBR021W, strain FUR4, stronger effect = lower value 1.05 | locus YBR023C, strain chs3, stronger effect = lower value 1.02 | locus YBR171W, strain sec66, stronger effect = lower value 0.994 | locus YBR231C, strain swc5, stronger effect = lower value 1.02 | locus YBR279W, strain paf1, stronger effect = lower value 1.01 | locus YCL011C, strain gbp2, stronger effect = lower value 0.979 | locus YCL016C, strain dcc1, stronger effect = lower value 1.01 | locus YCL061C, strain MRC1, stronger effect = lower value 0.983 | locus YCL069W, strain vba3, stronger effect = lower value 0.992 | locus YCR088W, strain abp1, stronger effect = lower value 0.992 | locus YDL005C, strain med2, stronger effect = lower value 1.01 | locus YDL040C, strain nat1, stronger effect = lower value 0.998 | locus YDR001C, strain nth1, stronger effect = lower value 0.986 | locus YDR069C, strain doa4, stronger effect = lower value 1 | locus YDR137W, strain rgp1, stronger effect = lower value 0.99 | locus YDR159W, strain sac3, stronger effect = lower value 1.04 | locus YDR195W, strain ref2 1 | locus YDR297W, strain sur2, stronger effect = lower value 1.02 | locus YDR334W, strain swr1, stronger effect = lower value 0.996 | locus YDR335W, strain msn5, stronger effect = lower value 1.01 | locus YDR392W, strain spt3, stronger effect = lower value 1.02 | locus YEL003W, strain gim4, stronger effect = lower value 0.983 | locus YEL037C, strain rad23, stronger effect = lower value 0.982 | locus YEL061C, strain CIN8 (second series), stronger effect = lower value 1 | locus YER015W, strain faa2, stronger effect = lower value 0.989 | locus YER016W, strain bim1, stronger effect = lower value 1.02 | locus YER110C, stronger effect = lower value 0.956 | locus YER111C, strain swi4, stronger effect = lower value 0.974 | locus YER155C, strain BEM2 (second series), stronger effect = lower value 0.975 | locus YFR010W, strain ubp6, stronger effect = lower value 0.997 | locus YGL078C, strain dbp3, stronger effect = lower value 0.99 | locus YGL167C, strain pmr1, stronger effect = lower value 1.01 | locus YGL173C, strain kem1, stronger effect = lower value 1.02 | locus YGL227W, strain vid30, stronger effect = lower value 0.994 | locus YGL240W, strain doc1, stronger effect = lower value 1.05 | locus YGL253W, strain hxk2, stronger effect = lower value 1.03 | locus YHR013C, strain ard1, stronger effect = lower value 1.02 | locus YHR027C, strain rpn1, stronger effect = lower value 1.02 | locus YHR030C, strain SLT2, stronger effect = lower value 1.01 | locus YHR079C, strain IRE1, stronger effect = lower value 1 | locus YHR094C, strain hxt1, stronger effect = lower value 0.932 | locus YHR142W, strain chs7, stronger effect = lower value 1.01 | locus YIL125W, strain kgd1, stronger effect = lower value 0.958 | locus YJL092W, strain hpr5, stronger effect = lower value 0.989 | locus YJL095W, strain BCK1 (second series), stronger effect = lower value 1.02 | locus YJL115W, strain asf1, stronger effect = lower value 1 | locus YJL129C, strain trk1, stronger effect = lower value 1.03 | locus YJL154C, strain vps35, stronger effect = lower value 0.988 | locus YJL164C, strain tpk1, stronger effect = lower value 1.01 | locus YJL166W, strain qcr8, stronger effect = lower value 1.04 | locus YJL168C, strain set2, stronger effect = lower value 0.937
0.115 (active) and 0.99 (inactive): locus YJL095W, strain BCK1, stronger effect = lower value

— PubChem BioAssay AID1159580 (chemical genetic matrix, 2015)
